Reference: PubChem BioAssay (NCATS)
Results filed as inconclusive are left out. Activity calls are given as the source filed them. Unless noted, calls come from the whole dose curve; as a rule, active = well fitted curve in the direction sought with a large enough effect; inconclusive = small, poorly fitted or top-dose-only effect, or another doubt; inactive = no such curve, though single readings can be large; an effect the other way counts as inactive or inconclusive.

Experiments:
[1] = Natriuretic polypeptide receptor (hNpr1) antagonism - Pilot counterscreen GloSensor control cell line (AID 1347045; calls by dose curve)
Summary of the method: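 HEK293 cGMP GloSensor cells preloaded 2 h with 2% GloSensor reagent, then compound 30 min before baseline luminescence read. Stimulated with 50 uM sodium nitroprusside, 20 min at room temperature, then read again; counterscreen for Npr1 antagonism.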

[2] = biological target: Atrial natriuretic peptide receptor 1 (Homo sapiens) (UniProt P16066); experiment: Natriuretic polypeptide receptor (hNpr1) antagonism - Pilot screen (AID 1347049; calls by dose curve;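 note: agonist-evoked cGMP luminescence read 20 min after hNppA addition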)
Chain of Atrial natriuretic peptide receptor 1 (Homo sapiens) (P16066 whole entry, looked up): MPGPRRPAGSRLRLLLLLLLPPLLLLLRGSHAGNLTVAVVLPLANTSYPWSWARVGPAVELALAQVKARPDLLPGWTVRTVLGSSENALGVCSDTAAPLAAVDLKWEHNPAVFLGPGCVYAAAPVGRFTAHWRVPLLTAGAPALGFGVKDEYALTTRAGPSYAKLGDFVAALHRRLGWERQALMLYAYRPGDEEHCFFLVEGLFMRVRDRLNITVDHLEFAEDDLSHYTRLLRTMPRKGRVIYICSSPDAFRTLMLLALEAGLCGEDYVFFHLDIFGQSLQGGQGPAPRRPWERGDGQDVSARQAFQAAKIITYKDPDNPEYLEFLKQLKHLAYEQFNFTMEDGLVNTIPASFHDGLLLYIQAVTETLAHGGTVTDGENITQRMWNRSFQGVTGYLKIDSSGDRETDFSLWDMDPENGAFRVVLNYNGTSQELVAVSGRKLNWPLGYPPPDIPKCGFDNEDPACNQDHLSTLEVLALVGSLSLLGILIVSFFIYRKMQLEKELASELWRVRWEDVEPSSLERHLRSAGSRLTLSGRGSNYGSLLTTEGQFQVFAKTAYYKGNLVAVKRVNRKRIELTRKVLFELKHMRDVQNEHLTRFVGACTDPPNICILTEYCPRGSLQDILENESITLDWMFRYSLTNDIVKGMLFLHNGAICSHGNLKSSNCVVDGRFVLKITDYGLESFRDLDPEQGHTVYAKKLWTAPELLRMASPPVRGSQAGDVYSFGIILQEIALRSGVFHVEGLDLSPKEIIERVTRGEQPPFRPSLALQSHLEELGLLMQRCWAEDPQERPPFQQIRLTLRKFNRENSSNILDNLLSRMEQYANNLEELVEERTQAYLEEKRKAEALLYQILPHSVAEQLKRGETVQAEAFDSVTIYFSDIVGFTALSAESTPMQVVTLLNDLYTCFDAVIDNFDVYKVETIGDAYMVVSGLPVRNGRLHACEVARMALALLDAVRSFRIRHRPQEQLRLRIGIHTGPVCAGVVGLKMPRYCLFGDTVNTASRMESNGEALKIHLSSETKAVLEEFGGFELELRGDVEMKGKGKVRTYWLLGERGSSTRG
Summary of the method: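 HEK293 cells expressing hNpr1 and GloSensor cGMP luciferase, 1500/well, loaded with 2% GloSensor reagent 2 h, compound 30 min at room temperature; luminescence read before and 20 min after 0.1 nM hNppA stimulation.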

[3] = biological target: Atrial natriuretic peptide receptor 2 (Homo sapiens) (UniProt P20594); experiment: Natriuretic polypeptide receptor (hNpr2) antagonism - Pilot subtype selectivity assay (AID 1347050; calls by dose curve)
Chain of Atrial natriuretic peptide receptor 2 (Homo sapiens) (P20594 whole entry, looked up): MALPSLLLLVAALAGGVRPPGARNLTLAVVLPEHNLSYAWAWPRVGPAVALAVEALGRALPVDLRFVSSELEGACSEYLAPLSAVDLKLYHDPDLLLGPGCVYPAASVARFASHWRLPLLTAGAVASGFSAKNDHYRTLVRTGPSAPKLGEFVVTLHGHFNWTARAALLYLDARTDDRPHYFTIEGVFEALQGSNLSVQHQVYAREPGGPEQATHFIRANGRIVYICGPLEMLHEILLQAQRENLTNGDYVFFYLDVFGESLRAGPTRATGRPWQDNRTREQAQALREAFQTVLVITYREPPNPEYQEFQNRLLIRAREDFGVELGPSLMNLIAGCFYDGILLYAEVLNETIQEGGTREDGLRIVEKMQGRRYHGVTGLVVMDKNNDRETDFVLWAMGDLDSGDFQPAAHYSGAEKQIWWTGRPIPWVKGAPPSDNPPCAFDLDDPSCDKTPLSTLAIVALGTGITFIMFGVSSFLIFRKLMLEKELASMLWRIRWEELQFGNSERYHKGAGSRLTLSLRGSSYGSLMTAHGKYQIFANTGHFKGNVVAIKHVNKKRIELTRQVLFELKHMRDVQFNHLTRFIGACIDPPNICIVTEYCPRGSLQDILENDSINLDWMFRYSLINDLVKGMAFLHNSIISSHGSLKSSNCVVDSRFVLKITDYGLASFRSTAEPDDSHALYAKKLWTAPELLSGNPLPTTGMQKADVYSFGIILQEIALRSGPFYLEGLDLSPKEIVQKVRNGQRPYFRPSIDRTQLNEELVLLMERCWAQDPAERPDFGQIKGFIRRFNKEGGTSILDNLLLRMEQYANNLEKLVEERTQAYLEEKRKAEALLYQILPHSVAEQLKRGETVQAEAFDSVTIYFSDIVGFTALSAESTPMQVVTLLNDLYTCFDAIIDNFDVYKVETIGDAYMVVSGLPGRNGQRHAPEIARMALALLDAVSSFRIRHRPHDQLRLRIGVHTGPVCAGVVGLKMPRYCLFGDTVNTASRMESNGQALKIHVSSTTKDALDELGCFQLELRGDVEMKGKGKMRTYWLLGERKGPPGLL
Summary of the method: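 HEK293 cells expressing hNpr2 and a GloSensor cGMP luciferase sensor, 1500/well, preloaded 2 h with 2% GloSensor reagent, compound 30 min, then 1 nM hNppC for 20 min. Antagonism from luminescence after versus baseline pre-read; LOPAC in 1:5 titrations.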

[4] = biological target: Parathyroid hormone/parathyroid hormone-related peptide receptor (Homo sapiens) (UniProt Q03431); experiment: qHTS for PTHR1 Agonists: Optimization Screen against the NCGC LOPAC library (AID 1347079);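 note: GloSensor cAMP luminescence in HEK-293 GP2 cells expressing human PTHR1 with IBMX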
Chain of Parathyroid hormone/parathyroid hormone-related peptide receptor (Homo sapiens) (Q03431 whole entry, looked up): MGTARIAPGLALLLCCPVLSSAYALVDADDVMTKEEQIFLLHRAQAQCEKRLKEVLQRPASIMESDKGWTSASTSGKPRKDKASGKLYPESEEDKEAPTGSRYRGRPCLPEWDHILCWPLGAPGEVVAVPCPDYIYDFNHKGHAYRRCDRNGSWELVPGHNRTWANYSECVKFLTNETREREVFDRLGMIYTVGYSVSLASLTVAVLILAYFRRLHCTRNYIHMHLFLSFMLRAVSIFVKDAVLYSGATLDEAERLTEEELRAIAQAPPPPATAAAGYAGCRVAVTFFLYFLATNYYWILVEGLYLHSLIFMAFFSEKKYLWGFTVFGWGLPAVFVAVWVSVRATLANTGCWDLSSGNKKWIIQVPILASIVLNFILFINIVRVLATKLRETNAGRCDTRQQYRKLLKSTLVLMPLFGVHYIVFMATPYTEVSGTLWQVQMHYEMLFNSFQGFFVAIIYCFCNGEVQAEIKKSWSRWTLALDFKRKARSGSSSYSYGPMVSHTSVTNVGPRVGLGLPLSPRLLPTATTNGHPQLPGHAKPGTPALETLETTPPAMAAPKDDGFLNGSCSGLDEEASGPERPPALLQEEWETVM
Summary of the method: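 Agonist readout: GloSensor cAMP luminescence, read after 15 min at room temperature. HEK-293-derived GP2 line carries PTHR1; compounds tested as a titration for 1 hr at 37C in presence of IBMX. M-PTH (1-15) served as control.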

[5] = High-throughput drug toxicity screening in the BPDCN cell line Cal-1 (AID 1224825; call rule not given here); conditions: Cal-1 BPDCN cell viability, qHTS; at 45.8 µM (top of the series) unless noted
Summary of the method: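 Cal-1 cells, 500 per well in phenol-red-free RPMI with 10% FBS, exposed to compounds for 48 hours at 37C, 5% CO2. Viability read by CellTiter-Glo luminescence; percent activity normalized to DMSO (100%) and 9.2 uM bortezomib final (0%).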

[6] = qHTS assay for measurement of the activity of small molecule inhibitors on Zika virus induced Caspase-3 activity in human iPSC derived neural progenitor cells (hNPCs) (AID 1224857); note: nearly all actives have a fitted effect of over 65% in size
Summary of the method: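 Quantitative HTS format: human iPSC neural progenitors, 1 h compound pretreatment, ZIKV 2 FFU/cell for 6 h at 37 C. Percent inhibition derived from luminescent caspase-3/7 signal between uninfected and infected controls.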

[7] = qHTS assay for measurement of the activity of small molecule inhibitors on Zika virus induced Caspase-3 activity in human astrocytoma cells (AID 1224859)
Summary of the method: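 Readout is luminescence from Caspase-Glo 3/7 added after a 6 h ZIKV infection (2 FFU/cell) of compound-pretreated (1 h) SNB-19 cells; data expressed as % inhibition versus uninfected and infected wells.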

[8] = qHTS Screen of the MIPE 4.0 Collection Against Ewings Sarcoma (RDES) (AID 1259252); note: nearly all actives have a fitted effect of over 35% in size; note: potency is the fitted concentration of half-maximal effect
Summary of the method: (§1)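 Log-phase cells in RPMI with 5% FBS attached for 4 h, then received compounds as a titration for 48 h at 37C, 5% CO2. Viability was read by CellTiter-Glo luminescence and normalized to DMSO and no-cell wells.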

[9] = qHTS Screen of the MIPE 4.0 Collection Against Ewings Sarcoma (TC71) (AID 1259253); note: nearly all actives have a fitted effect of over 40% in size; note: potency is the fitted concentration of half-maximal effect
Summary of the method: as §1

[10] = qHTS Screen of the MIPE 4.0 Collection Against Ewings Sarcoma (EW8) (AID 1259255); note: nearly all actives have a fitted effect of over 35% in size; note: potency is the fitted concentration of half-maximal effect
Summary of the method: as §1

[11] = qHTS Screen of the MIPE 4.0 Collection Against Ewings Sarcoma (TC32) (AID 1259256); note: nearly all actives have a fitted effect of over 45% in size; note: potency is the fitted concentration of half-maximal effect
Summary of the method: as §1

[12] = P-glycoprotein substrates identified in KB-8-5-11 adenocarcinoma cell line, qHTS therapeutic library screen (AID 1346987); note: nearly all actives have a fitted effect of over 65% in size; note: potency is the fitted concentration of half-maximal effect
Summary of the method: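 KB-8-5-11, a colchicine-selected P-gp-overexpressing KB-3-1 subline, was grown without colchicine for the assay. Cells were seeded at 500 cells/well, dosed in concentration-response and incubated 72 h at 37 degree C, 5% CO2. Viability was read by CellTiter-Glo luminescence.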

[13] = NS1 protein of Zika virus - qHTS assay to identify small molecule inhibitors in human HEK 293 cells (AID 1347053); note: nearly all actives have a fitted effect of over 55% in size; note: potency is the fitted concentration of half-maximal effect
Summary of the method: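 Inhibition of NS1 expression was scored in HEK 293 cells given compound 1 h ahead of MR766 virus (MOI = 0.5). Following 24 h at 37 C, two anti-NS1 antibodies generated a TR-FRET signal, scaled between uninfected and infected controls.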

[14] = qHTS of pediatric cancer cell lines to identify multiple opportunities for drug repurposing: Primary screen for TC32 cells (AID 1347089); note: nearly all actives have a fitted effect of over 60% in size; note: potency is the fitted concentration of half-maximal effect
Summary of the method: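 Measured quantity: luminescence from CellTiter-Glo, reflecting metabolically active TC32 cells following 48 h of compound. Curves came straight from multi-point titrations, with 8 or 11 points in primary and 11 in confirmatory screening.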

[15] = qHTS of pediatric cancer cell lines to identify multiple opportunities for drug repurposing: Primary screen for DAOY cells (AID 1347090); note: nearly all actives have a fitted effect of over 55% in size; note: potency is the fitted concentration of half-maximal effect
Summary of the method: (§2)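 Viability measured as metabolically active cells via CellTiter-Glo luminescence following 48 hours of compound exposure, 11-point dilutions in confirmatory testing. 500-1,000 cells/well plated 5 hours before dosing; controls were DMSO and 2.3 µM bortezomib.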

[16] = qHTS of pediatric cancer cell lines to identify multiple opportunities for drug repurposing: Primary screen for SK-N-MC cells (AID 1347093); note: potency is the fitted concentration of half-maximal effect
Summary of the method: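 Metabolically active cells were quantified by ATP-dependent luminescence (CellTiter-Glo, 15 min at room temperature) following 48 h treatment. Cells had been plated at 500-1,000 per well and settled for 5 h beforehand.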

[17] = qHTS of pediatric cancer cell lines to identify multiple opportunities for drug repurposing: Primary screen for BT-37 cells (AID 1347094); note: potency is the fitted concentration of half-maximal effect
Summary of the method: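 500-1,000 cells/well; 5 h pre-incubation 37 °C/5% CO2; compound pinned; 48 h; CellTiter-Glo, 15 min RT; luminescence. MIPE 11-pt from 0.78 nM, NPC 8-pt from 0.59 nM final. Bortezomib 2.3 µM final as positive control.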

[18] = qHTS of pediatric cancer cell lines to identify multiple opportunities for drug repurposing: Primary screen for SJ-GBM2 cells (AID 1347091); note: potency is the fitted concentration of half-maximal effect
Summary of the method: as §2

[19] = qHTS of pediatric cancer cell lines to identify multiple opportunities for drug repurposing: Primary screen for A673 cells (AID 1347092); note: nearly all actives have a fitted effect of over 45% in size; note: potency is the fitted concentration of half-maximal effect
Summary of the method: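 Cells are plated, rested 5 h, dosed by pintool, incubated 48 h, then lysed with CellTiter-Glo and read by luminescence. DMSO is the neutral control; bortezomib at 2.3 uM final is the positive control.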

CN[C@H](CC(C)C)C(=O)N[C@H]1C(=O)N[C@@H](CC(N)=O)C(=O)N[C@@H]2C(=O)N[C@H]3C(=O)N[C@H](C(=O)N[C@H](C(=O)O)c4cc(O)cc(O)c4-c4cc3ccc4O)[C@H](O)c3ccc(c(Cl)c3)Oc3cc2cc(c3O[C@@H]2O[C@H](CO)[C@@H](O)[C@H](O)[C@@H]2O[C@H]2C[C@](C)(N)[C@H](O)[C@H](C)O2)Oc2ccc(cc2Cl)[C@H]1O
inactive: outcome [1] | outcome [2] | outcome [3] | outcome [4]

O=c1[nH]c(=O)n([C@H]2C[C@@H](O)[C@@H](CO)O2)cc1C=CBr
inactive: outcome [1] | outcome [2] | outcome [3] | outcome [4]

CC(C=CC=C(C)C=CC1=C(C)CCCC1(C)C)=CC=CC=C(C)C=CC=C(C)C=CC1=C(C)CCCC1(C)C
10%: viability (% of control) [5]
inactive: Potency [6] | Potency [7] | Potency [12] | Potency [13] | Potency [14] | Potency [17]
active: Potency [8] 8.33 µM | Potency [9] 18.7 µM | Potency [10] 14.8 µM | Potency [11] 16.6 µM | Potency [15] 18.7 µM | Potency [16] 7.43 µM

O=c1ccn([C@@H]2O[C@H](CO)[C@H](O)[C@@H]2F)c(=O)[nH]1
119%: viability (% of control) [5]
inactive: Potency [6] | Potency [7] | Potency [12] | Potency [13] | Potency [14] | Potency [15] | Potency [18] | Potency [17]
active: Potency [8] 3.72 µM | Potency [9] 3.32 µM | Potency [10] 26.4 µM | Potency [11] 18.7 µM | Potency [19] 23.5 µM | Potency [16] 8.33 µM

O=C(O)C[C@H](O)C[C@H](O)C=Cc1c(C2CC2)nc2ccccc2c1-c1ccc(F)cc1
inactive: Potency [6] | Potency [7] | Potency [13]
active: Potency [8] 2.64 µM | Potency [9] 1.87 µM | Potency [10] 3.72 µM | Potency [11] 1.05 µM | Potency [12] 7.43 µM | Potency [14] 11.7 µM | Potency [15] 1.18 µM | Potency [18] 11.8 µM | Potency [19] 3.72 µM | Potency [16] 4.69 µM | Potency [17] 15.3 µM
38.9%: viability (% of control) [5]

NC(=O)Nc1sc(-c2ccc(F)cc2)cc1C(N)=O
inactive: Potency [6] | Potency [7] | Potency [13]
active: Potency [8] 1.05 µM | Potency [9] 1.66 µM | Potency [10] 3.72 µM | Potency [11] 1.48 µM | Potency [12] 8.33 µM | Potency [14] 3.7 µM | Potency [15] 0.469 µM | Potency [18] 0.372 µM | Potency [19] 0.59 µM | Potency [16] 0.059 µM
3.13%: viability (% of control) [5]

O=C(O)CCCCCC(=O)NN=C1CCCC1
inactive: Potency [6] | Potency [7] | Potency [8] | Potency [9] | Potency [10] | Potency [11] | Potency [12] | Potency [13] | Potency [14] | Potency [15] | Potency [18] | Potency [19] | Potency [17]
105%: viability (% of control) [5]

CCS(=O)(=O)Nc1ccc2[nH]c(O)c(C(=Nc3ccc(CN4CCCCC4)cc3)c3ccccc3)c2c1
inactive: Potency [6] | Potency [7] | Potency [12]
7.15%: viability (% of control) [5]
active: Potency [8] 0.662 µM | Potency [9] 0.132 µM | Potency [10] 0.0833 µM | Potency [11] 0.0833 µM | Potency [13] 18.7 µM | Potency [14] 0.131 µM | Potency [15] 7.43 µM | Potency [19] 0.59 µM | Potency [16] 0.118 µM | Potency [17] 27.3 µM

O=C(CCCCCCC(=O)Nc1cccnc1)NO
inactive: Potency [6] | Potency [7] | Potency [13]
active: Potency [8] 2.96 µM | Potency [9] 5.26 µM | Potency [10] 2.64 µM | Potency [11] 5.26 µM | Potency [12] 18.7 µM | Potency [14] 20.8 µM | Potency [15] 14.8 µM | Potency [18] 7.43 µM | Potency [19] 11.8 µM | Potency [16] 2.96 µM | Potency [17] 19.3 µM
10.1%: viability (% of control) [5]

O=C(NC1CC1)c1cccc(-c2ccc3c(NC(=O)C4CC4)n[nH]c3c2)c1
inactive: Potency [6] | Potency [7] | Potency [12] | Potency [13]
17.8%: viability (% of control) [5]
active: Potency [8] 1.32 µM | Potency [9] 1.32 µM | Potency [10] 3.72 µM | Potency [11] 1.32 µM | Potency [14] 9.3 µM | Potency [15] 1.18 µM | Potency [18] 13.2 µM | Potency [19] 0.372 µM | Potency [16] 0.372 µM

COc1cc(OC)cc(-c2ccc3ncc4ccc(=O)n(-c5ccc(N6CCNCC6)c(C(F)(F)F)c5)c4c3c2)c1
5.34%: viability (% of control) [5]
active: Potency [8] 2.96 µM | Potency [9] 2.64 µM | Potency [10] 4.18 µM | Potency [11] 3.32 µM | Potency [12] 7.43 µM | Potency [13] 11.8 µM | Potency [14] 18.6 µM | Potency [15] 2.96 µM | Potency [18] 4.18 µM | Potency [19] 0.935 µM | Potency [16] 1.32 µM | Potency [17] 15.3 µM
inactive: Potency [6] | Potency [7]

O=C(CN1C(=O)C2(CCCC2)NC[C@H]1c1cc(F)cc(F)c1)Nc1ccc2c(c1)C[C@@]1(C2)C(=O)Nc2ncccc21
inactive: Potency [6] | Potency [7] | Potency [8] | Potency [9] | Potency [10] | Potency [11] | Potency [12] | Potency [13] | Potency [14] | Potency [15] | Potency [18] | Potency [19] | Potency [16] | Potency [17]
107%: viability (% of control) [5]

CCc1cnn2c(NCc3ccc[n+]([O-])c3)cc(N3CCCC[C@@H]3CCO)nc12
active: Potency [8] 0.0418 µM | Potency [9] 0.0264 µM | Potency [10] 0.0235 µM | Potency [11] 0.0235 µM | Potency [12] 0.235 µM | Potency [13] 0.148 µM | Potency [14] 0.131 µM | Potency [15] 0.0372 µM | Potency [18] 0.0235 µM | Potency [19] 0.0148 µM | Potency [16] 0.0296 µM | Potency [17] 0.0385 µM
inactive: Potency [6] | Potency [7]
3.16%: viability (% of control) [5]
